Compound activity from PubChem BioAssay.
EP2 mod: modulators of human EP2 prostaglandin E2 receptor | P43116 | induction, % at 25 µM | EP2-expressing cells, cAMP HTRF FRET, PGE2 co-stimulation | 260,000 tested, 0.83% active;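 active = compounds whose cAMP rise, as percent of the full-agonist control response, exceeds 60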;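 note: rat C6 glioma line stably carrying human EP2 under a CMV promoter; the protocol text gives 20 µM as final concentration; 100% = response of wells given 1 µM PGE2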
Target sequence (P43116 whole entry, looked up): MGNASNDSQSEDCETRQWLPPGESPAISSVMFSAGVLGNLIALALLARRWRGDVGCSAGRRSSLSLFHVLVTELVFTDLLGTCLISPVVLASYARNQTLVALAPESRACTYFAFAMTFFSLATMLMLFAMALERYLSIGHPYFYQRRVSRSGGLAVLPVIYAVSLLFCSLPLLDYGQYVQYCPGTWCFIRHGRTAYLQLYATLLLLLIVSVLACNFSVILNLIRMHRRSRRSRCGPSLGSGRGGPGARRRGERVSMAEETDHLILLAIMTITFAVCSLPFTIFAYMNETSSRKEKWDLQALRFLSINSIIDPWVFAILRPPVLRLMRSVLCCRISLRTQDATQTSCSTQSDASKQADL
PG9 binder: PG9 antibody binding by small molecule; TR-FRET gp120-PG9 antibody binding; inhibition, % at 6.7 µM; 360,000 tested, 0.43% active; in the data active = inhibition above about 8.5%
SKN-1 block: inhibitors of C. elegans SKN-1; C. elegans VP596 Pgst-4::GFP/RFP ratio, acrylamide-induced, 24 h; inhibition, % at 21.8 µM; 360,000 tested, 0.49% active; AID 624304;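 active = interference check ratio from 0.5 to 1.5 plus GFP to RFP signal ratio inhibition reaching or exceeding a fixed threshold, cut at about 30% in these data, passing the limit was not always enough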
RAM network inh: blocks the yeast RAM network. inhibition, % at 50 µM. 190,000 tested, 1.8% active. S. cerevisiae dse1pr::URA3 reporter, 5-FOA growth OD615, 2 d; analog-sensitive cbk1-as2 kinase mutant strain. AID 868;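 active = inhibition above a set limit, 3 SD over mean compound inhibition, cut at about 8.4% in these data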;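 note: 0% = DMSO-only wells with no growth and 100% = 10 µM 1-NA-PP1 full growth; inhibition rescues growth on 5-FOA so higher OD means more RAM inhibition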
EP2 antag: EP2 receptor (human) inhibition; P43116; C6 glioma cells expressing human EP2, cAMP TR-FRET; cells stimulated with saturating PGE2; inhibition, % at 25 µM; 260,000 tested, 0.52% active; AID 1422;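 active = percent inhibition above 40 after rounding to a whole number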;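 note: rat C6 glioma host cells with rolipram phosphodiesterase inhibitor present; the protocol text gives 20 µM as final concentration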
Rev-erbA mod: modulates human Rev-erb alpha binding to DNA; activity, % at 10 µM; Rev-erbα–FITC-DNA binding, fluorescence polarization, 90 min; 370,000 tested, 0.79% active; P20393;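 active = activity above about 14%, limit read from the data; passing the limit was not always enough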;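 note: 0% = DMSO wells with 35 nM protein and 100% = DMSO wells with 750 nM protein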
Rev-erbA confirm: confirmation of modulators of human Rev-erb alpha DNA binding | AID 1259319 | activation, % at 25 µM | shares compounds with Rev-erbA mod | 3,000 tested, 61% active | Rev-erb alpha FITC-DNA binding, fluorescence polarization, 90 min;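 active = activation at or above a set limit, or at least 3 SD above the negative control mean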;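 note: 0% = 35 nM protein with DMSO and 100% = 750 nM protein high control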
RORg counter: RORgamma DNA-binding activity, dose-response counter-screen; shares compounds with Rev-erbA mod; purified RORgamma protein-FITC-DNA binding, fluorescence polarization; IC50, µM; 910 tested, 8% active; AID 1259320;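 active = Compounds whose fitted half-maximal concentration for disrupting protein-DNA binding is below 10 micromolar; the record names Rev-erb in its text, so the target is in doubt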
Active calls of the source: *; i = inactive; . = not tested or not shown. A selection: hits, their analogues and other compounds. The true share with any hit is near 2.9%.

SMILES | EP2 mod | PG9 binder | SKN-1 block | RAM network inh | EP2 antag | Rev-erbA mod | Rev-erbA confirm | RORg counter
CCOC(=O)C(C)/C(C)=N\Nc1ccc([N+](=O)[O-])cc1[N+](=O)[O-] (stereo not drawn) | -32 | 1 | -9 | -2 | 5 | -3 | . | .
COc1cccc(C(=O)n2ccc3ccc(-c4ccc5ccn(C(=O)c6cccc(OC)c6)c5c4)cc32)c1 | . | . | . | . | . | 44* | 85* | i
N#CCCn1c(-c2nonc2NC(=O)c2ccccc2Cl)nc2ccccc21 | 1 | -2 | 4 | 3 | 21 | 77* | 22* | .
C=CCN1CCN(C(CC)c2nnnn2CCc2ccc(OC)c(OC)c2)CC1 (stereo not drawn) | 8 | . | . | . | 10 | . | . | .
CCc1ncc(CN2CCC(O)(c3ccccc3C)CC2)cn1 | -15 | . | . | . | 3 | . | . | .
O=c1c2ccccc2n2c(-c3ccc(C(F)(F)F)cc3)nnc2n1Cc1ccccc1 | 31 | -1 | -7 | 2 | 12 | -2 | . | .
Cc1ccc(S(=O)(=O)c2nnn3c2nc(N2CCN(c4ccccn4)CC2)c2ccccc23)cc1C | . | 1 | -6 | . | . | 72* | 62* | >40
O=C(Cn1c2ccccc2c2nc3n(c(=O)c21)CCS3)Nc1ccccc1 | . | 1 | 8 | . | . | 6 | . | .
Cc1cc(NC(=O)Cn2nnc3sc4c(c3c2=O)CCCC4)no1 | -6 | -1 | -7 | 4 | 11 | -2 | . | .
Cc1nc(C)c(-c2ccc(SCC(=O)Nc3cccc(Cl)c3)nn2)s1 | . | -14 | -1 | . | . | 24* | 10 | .
O=C(NCc1ccc(F)cc1)C1CCCN(c2nc3ccsc3c(=O)s2)C1 (stereo not drawn) | -24 | 1 | 7 | 2 | 4 | 20* | 17 | .
COc1ccccc1-c1cc(-c2ccccc2)nc(SC(C(N)=O)c2ccccc2)c1C#N (stereo not drawn) | 36 | 8 | 8 | 0 | 13 | 39* | 20* | .
CCc1cc2c(C)ccc(C)c2nc1SCC(=O)Nc1c[nH]c(=O)[nH]c1=O | 21 | 6 | 6 | 4 | 13 | 53* | 44* | >40
COC(=O)c1ccccc1NC(=O)N1CCc2ccc(NC(=O)c3ccccn3)cc2C1 | . | -1 | 7 | . | . | 1 | . | .
Cc1cccc2cc(C(c3nnnn3CCc3ccccc3)N3CCN(C)CC3)c(=O)[nH]c12 (stereo not drawn) | -49 | . | . | . | 10 | . | . | .
CCN(CC)c1ccc2cc(C(N)=O)c(=N)oc2c1 | -15 | -5 | -81 | 1 | 10 | 55* | 24* | .
CC(=O)Nc1ccc2c(COC(=O)CC3Sc4ccccc4NC3=O)cc(=O)oc2c1 (stereo not drawn) | -20 | -3 | -7 | 6 | 11 | 53* | 26* | .
Cc1cc(C)cc(OCC(=O)NNC(=S)NC(=O)C2CC2)c1 | . | 0 | 19 | . | . | 33* | -2 | .
CCOC(=O)c1sc(=NC(=O)c2cc(OC)c(OC)c(OC)c2)n(C)c1C | 21 | 28* | 15 | 3 | 10 | 30* | -4 | .
O=C(NCc1ccco1)C(c1ccccc1)N(C(=O)Cc1cccs1)c1ccccc1 (stereo not drawn) | 59 | 1 | -7 | 7 | 15 | -4 | . | .
CC(=O)Oc1ccc(/C=N\NC(=O)c2cc3c(ccc4ccccc43)o2)cc1 | . | -2 | 20 | . | . | 33* | 33* | >40
CC(C)(C=O)Cc1cc(C(C)(C)C)c(O)c(C(C)(C)C)c1 | -3 | -1 | -20 | . | 14 | 21* | 19* | .
CCOc1nc(-c2ccccc2)c2cc(Br)ccc2n1 | . | 1 | 11 | . | . | 27* | 15 | .
CC(C)c1nc2ccccc2c(=O)[nH]1 | -9 | . | . | . | 5 | . | . | .
Cc1nn(Cc2ccccc2)c(Cl)c1C(=O)NCc1ccc(C)n1C | -3 | 0 | -4 | 0 | 7 | 0 | . | .
Cc1c(C#N)c(O)[nH]c(=O)c1N=Nc1ccc(S(N)(=O)=O)cc1 | . | -2 | 38* | . | . | 26* | 17* | .
Cn1c(NCCc2ccccc2)cc(=O)n(C)c1=O | 1 | 0 | 16 | 4 | 14 | -1 | . | .
